# Measured values reported in the supplement of paper PMC4466140.
# How the values were obtained:
# Assay in all cases: SPOT peptide array binding signal intensity (averaged, normalized) (arbitrary units (background-subtracted, floor 0; scale differs between SH3 domains)); higher = stronger binding of the SH3 domain to the peptide
# SpBzz1-D2 = biological target: SpBzz1-D2
# Outline: (§1)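 Binding signal refers to normalized, background-subtracted spot intensity averaged over replicates, expressed in arbitrary units that differ between domains. GST-fused SH3 domains from four yeast species were incubated at 10 μg/ml overnight at 4°C on cellulose membranes of synthetic 15-mer peptides with cysteines replaced by serines. Bound protein was detected with anti-GST antibody, an HRP anti-mouse secondary and luminol, and quantified with Genespotter.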
# SpCyk3 = biological target: SpCyk3
# Outline: as §1
# SpHof1 = biological target: SpHof1
# Outline: as §1
# SpHof1-2 = biological target: SpHof1-2
# Outline: as §1
# SpHof1-3 = biological target: SpHof1-3
# Outline: as §1
# SpHse1 = biological target: SpHse1
# Outline: as §1
# SpLsb1 = biological target: SpLsb1
# Outline: as §1
# SpLsb4 = biological target: SpLsb4
# Outline: as §1
# SpMyo1 = biological target: SpMyo1
# Outline: as §1
# SpNbp2 = biological target: SpNbp2
# Outline: as §1
# SpPex13 = biological target: SpPex13
# Outline: as §1
# SpRvs167 = biological target: SpRvs167
# Outline: as §1
# SpSla1-D1-D2 = biological target: SpSla1-D1-D2
# Outline: as §1
# SpSla1-D3 = biological target: SpSla1-D3
# Outline: as §1
# AgAbp1 = biological target: AgAbp1
# Outline: as §1
# AgBbc1 = biological target: AgBbc1
# Outline: as §1
# AgBem1-D1 = biological target: AgBem1-D1
# Outline: as §1
# AgBzz1-D1 = biological target: AgBzz1-D1
# Outline: as §1
# AgBzz1-D2 = biological target: AgBzz1-D2
# Outline: as §1
# AgCyk3 = biological target: AgCyk3
# Outline: as §1
# AgFus1 = biological target: AgFus1
# Outline: as §1
# AgHof1 = biological target: AgHof1
# Outline: as §1
# AgHse1 = biological target: AgHse1
# Outline: as §1
# AgLsb1 = biological target: AgLsb1
# Outline: as §1
# AgLsb4 = biological target: AgLsb4
# Outline: as §1
# AgMyo5 = biological target: AgMyo5
# Outline: as §1
# AgNbp2 = biological target: AgNbp2
# Outline: as §1
# AgRvs167 = biological target: AgRvs167
# Outline: as §1
# AgSho1 = biological target: AgSho1
# Outline: as §1
# AgSla1-D1-D2 = biological target: AgSla1-D1-D2
# Outline: as §1
# AgSla1-D3 = biological target: AgSla1-D3
# Outline: as §1
# CaAbp1-D1 = biological target: CaAbp1-D1
# Outline: as §1
# CaAbp1-D2 = biological target: CaAbp1-D2
# Outline: as §1
# CaBbc1 = biological target: CaBbc1
# Outline: as §1
# CaBem1-D1 = biological target: CaBem1-D1
# Outline: as §1
# CaBzz1-D1 = biological target: CaBzz1-D1
# Outline: as §1
# CaBzz1-D2 = biological target: CaBzz1-D2
# Outline: as §1
# CaCyk3 = biological target: CaCyk3
# Outline: as §1
# CaFus1 = biological target: CaFus1
# Outline: as §1
# CaHof1 = biological target: CaHof1
# Outline: as §1
# CaHse1 = biological target: CaHse1
# Outline: as §1
# CaLsb1 = biological target: CaLsb1
# Outline: as §1
# CaLsb4 = biological target: CaLsb4
# Outline: as §1
# CaMyo5 = biological target: CaMyo5
# Outline: as §1
# CaNbp2 = biological target: CaNbp2
# Outline: as §1
# CaRvs167 = biological target: CaRvs167
# Outline: as §1
# CaRvs167-3 = biological target: CaRvs167-3
# Outline: as §1
# CaSho1 = biological target: CaSho1
# Outline: as §1
# CaSla1-D1-D2 = biological target: CaSla1-D1-D2
# Outline: as §1
# CaSla1-D3 = biological target: CaSla1-D3
# Outline: as §1
# ScAbp1 = biological target: ScAbp1
# Outline: as §1
# ScBbc1 = biological target: ScBbc1
# Outline: as §1
# ScBem1-D1 = biological target: ScBem1-D1
# Outline: as §1
# ScBzz1-D1 = biological target: ScBzz1-D1
# Outline: as §1
# ScBzz1-D2 = biological target: ScBzz1-D2
# Outline: as §1
# ScCyk3 = biological target: ScCyk3
# Outline: as §1
# ScFus1 = biological target: ScFus1
# Outline: as §1
# ScHof1 = biological target: ScHof1
# Outline: as §1
# ScHse1 = biological target: ScHse1
# Outline: as §1
# ScLsb1 = biological target: ScLsb1
# Outline: as §1
# ScLsb2 = biological target: ScLsb2
# Outline: as §1
# ScLsb3 = biological target: ScLsb3
# Outline: as §1
# ScLsb4 = biological target: ScLsb4
# Outline: as §1
# ScMyo3 = biological target: ScMyo3
# Outline: as §1
# ScMyo5 = biological target: ScMyo5
# Outline: as §1
# ScNbp2 = biological target: ScNbp2
# Outline: as §1
# ScPex13 = biological target: ScPex13
# Outline: as §1
# ScRvs167 = biological target: ScRvs167
# Outline: as §1
# ScSho1 = biological target: ScSho1
# Outline: as §1
# ScSla1-D1-D2 = biological target: ScSla1-D1-D2
# Outline: as §1
# ScSla1-D3 = biological target: ScSla1-D3
# Outline: as §1
# SpAbp1-D1 = biological target: SpAbp1-D1
# Outline: as §1
# SpBbc1 = biological target: SpBbc1
# Outline: as §1
# SpBzz1-D1 = biological target: SpBzz1-D1
# Outline: as §1
binder,measurement,setting,value
NFFRKKLGIPRKLKR,SPOT peptide array binding signal intensity,SpBzz1-D2,≤ 0
same,SPOT peptide array binding signal intensity,SpCyk3,≤ 0
same,SPOT peptide array binding signal intensity,SpHof1,87
same,SPOT peptide array binding signal intensity,SpHof1-2,1.25
same,SPOT peptide array binding signal intensity,SpHof1-3,998
same,SPOT peptide array binding signal intensity,SpHse1,1560
same,SPOT peptide array binding signal intensity,SpLsb1,25.5
same,SPOT peptide array binding signal intensity,SpLsb4,19
same,SPOT peptide array binding signal intensity,SpMyo1,0.5
same,SPOT peptide array binding signal intensity,SpNbp2,63.5
same,SPOT peptide array binding signal intensity,SpPex13,5
same,SPOT peptide array binding signal intensity,SpRvs167,3.67
same,SPOT peptide array binding signal intensity,SpSla1-D1-D2,≤ 0
same,SPOT peptide array binding signal intensity,SpSla1-D3,17.5
PLRRTVMSLPGNHDI,SPOT peptide array binding signal intensity,AgAbp1,206
same,SPOT peptide array binding signal intensity,AgBbc1,19.6
same,SPOT peptide array binding signal intensity,AgBem1-D1,302
same,SPOT peptide array binding signal intensity,AgBzz1-D1,9.5
same,SPOT peptide array binding signal intensity,AgBzz1-D2,4.75
same,SPOT peptide array binding signal intensity,AgCyk3,≤ 0
same,SPOT peptide array binding signal intensity,AgFus1,598
same,SPOT peptide array binding signal intensity,AgHof1,6.25
same,SPOT peptide array binding signal intensity,AgHse1,302
same,SPOT peptide array binding signal intensity,AgLsb1,29.5
same,SPOT peptide array binding signal intensity,AgLsb4,4.5
same,SPOT peptide array binding signal intensity,AgMyo5,3
same,SPOT peptide array binding signal intensity,AgNbp2,396
same,SPOT peptide array binding signal intensity,AgRvs167,3.83
same,SPOT peptide array binding signal intensity,AgSho1,453
same,SPOT peptide array binding signal intensity,AgSla1-D1-D2,24.2
same,SPOT peptide array binding signal intensity,AgSla1-D3,6
same,SPOT peptide array binding signal intensity,CaAbp1-D1,776
same,SPOT peptide array binding signal intensity,CaAbp1-D2,1280
same,SPOT peptide array binding signal intensity,CaBbc1,154
same,SPOT peptide array binding signal intensity,CaBem1-D1,200
same,SPOT peptide array binding signal intensity,CaBzz1-D1,172
same,SPOT peptide array binding signal intensity,CaBzz1-D2,62.4
same,SPOT peptide array binding signal intensity,CaCyk3,17
same,SPOT peptide array binding signal intensity,CaFus1,1290
same,SPOT peptide array binding signal intensity,CaHof1,0.375
same,SPOT peptide array binding signal intensity,CaHse1,106
same,SPOT peptide array binding signal intensity,CaLsb1,0.5
same,SPOT peptide array binding signal intensity,CaLsb4,493
same,SPOT peptide array binding signal intensity,CaMyo5,19.6
NGRRRPKFRVQLSGN,SPOT peptide array binding signal intensity,AgAbp1,206
same,SPOT peptide array binding signal intensity,AgBbc1,71
same,SPOT peptide array binding signal intensity,AgBem1-D1,339
same,SPOT peptide array binding signal intensity,AgBzz1-D1,84
same,SPOT peptide array binding signal intensity,AgBzz1-D2,46
same,SPOT peptide array binding signal intensity,AgCyk3,5
same,SPOT peptide array binding signal intensity,AgFus1,1440
same,SPOT peptide array binding signal intensity,AgHof1,47.8
same,SPOT peptide array binding signal intensity,AgHse1,1600
same,SPOT peptide array binding signal intensity,AgLsb1,16.5
same,SPOT peptide array binding signal intensity,AgLsb4,379
same,SPOT peptide array binding signal intensity,AgMyo5,1.5
same,SPOT peptide array binding signal intensity,AgNbp2,430
same,SPOT peptide array binding signal intensity,AgRvs167,9
same,SPOT peptide array binding signal intensity,AgSho1,269
same,SPOT peptide array binding signal intensity,AgSla1-D1-D2,462
same,SPOT peptide array binding signal intensity,AgSla1-D3,13
same,SPOT peptide array binding signal intensity,CaAbp1-D1,596
same,SPOT peptide array binding signal intensity,CaAbp1-D2,855
same,SPOT peptide array binding signal intensity,CaBbc1,134
same,SPOT peptide array binding signal intensity,CaBem1-D1,74.5
same,SPOT peptide array binding signal intensity,CaBzz1-D1,185
same,SPOT peptide array binding signal intensity,CaBzz1-D2,114
same,SPOT peptide array binding signal intensity,CaCyk3,33
same,SPOT peptide array binding signal intensity,CaFus1,3650
same,SPOT peptide array binding signal intensity,CaHof1,0.75
same,SPOT peptide array binding signal intensity,CaHse1,202
same,SPOT peptide array binding signal intensity,CaLsb1,4
same,SPOT peptide array binding signal intensity,CaLsb4,238
same,SPOT peptide array binding signal intensity,CaMyo5,4
same,SPOT peptide array binding signal intensity,CaNbp2,762
same,SPOT peptide array binding signal intensity,CaRvs167,80.3
same,SPOT peptide array binding signal intensity,CaRvs167-3,232
same,SPOT peptide array binding signal intensity,CaSho1,1190
same,SPOT peptide array binding signal intensity,CaSla1-D1-D2,295
same,SPOT peptide array binding signal intensity,CaSla1-D3,84
same,SPOT peptide array binding signal intensity,ScAbp1,130
same,SPOT peptide array binding signal intensity,ScBbc1,28.8
same,SPOT peptide array binding signal intensity,ScBem1-D1,166
same,SPOT peptide array binding signal intensity,ScBzz1-D1,41
same,SPOT peptide array binding signal intensity,ScBzz1-D2,104
same,SPOT peptide array binding signal intensity,ScCyk3,131
same,SPOT peptide array binding signal intensity,ScFus1,2430
same,SPOT peptide array binding signal intensity,ScHof1,6.5
same,SPOT peptide array binding signal intensity,ScHse1,3000
same,SPOT peptide array binding signal intensity,ScLsb1,6
same,SPOT peptide array binding signal intensity,ScLsb2,14
same,SPOT peptide array binding signal intensity,ScLsb3,719
same,SPOT peptide array binding signal intensity,ScLsb4,42.5
same,SPOT peptide array binding signal intensity,ScMyo3,1.5
same,SPOT peptide array binding signal intensity,ScMyo5,4.75
same,SPOT peptide array binding signal intensity,ScNbp2,489
same,SPOT peptide array binding signal intensity,ScPex13,4
same,SPOT peptide array binding signal intensity,ScRvs167,52.7
same,SPOT peptide array binding signal intensity,ScSho1,2060
same,SPOT peptide array binding signal intensity,ScSla1-D1-D2,693
same,SPOT peptide array binding signal intensity,ScSla1-D3,6.5
same,SPOT peptide array binding signal intensity,SpAbp1-D1,561
same,SPOT peptide array binding signal intensity,SpBbc1,13
same,SPOT peptide array binding signal intensity,SpBzz1-D1,162
same,SPOT peptide array binding signal intensity,SpBzz1-D2,0.75
same,SPOT peptide array binding signal intensity,SpCyk3,4
same,SPOT peptide array binding signal intensity,SpHof1,269
same,SPOT peptide array binding signal intensity,SpHof1-2,12.5
same,SPOT peptide array binding signal intensity,SpHof1-3,788
same,SPOT peptide array binding signal intensity,SpHse1,1140
same,SPOT peptide array binding signal intensity,SpLsb1,10.5
same,SPOT peptide array binding signal intensity,SpLsb4,294
same,SPOT peptide array binding signal intensity,SpMyo1,18.8
same,SPOT peptide array binding signal intensity,SpNbp2,1300
same,SPOT peptide array binding signal intensity,SpPex13,62.5
same,SPOT peptide array binding signal intensity,SpRvs167,14.2
same,SPOT peptide array binding signal intensity,SpSla1-D1-D2,≤ 0
same,SPOT peptide array binding signal intensity,SpSla1-D3,43
